Laboratory results from PubChem BioAssay (EPA / NIEHS).
Results filed as inconclusive are left out. Active and inactive are the calls of the source. The calls were made as follows, unless noted: active = hit-call score of the fitted dose curve at least 0.9, where 1 is the maximum; inconclusive = response in the unintended direction; inactive = score below 0.9.

Columns and labels:
[1] = biological target: human Phosphodiesterase 4A1 (PDE4A1), PDE4A (gene 5141) (UniProt P27815); test: NVS_ENZ_hPDE4A1: NovaScreen (NVS) Enzymatic Assay for human Phosphodiesterase 4A1 (PDE4A1) (AID 2283191)
Outline: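 Cell-free recombinant human PDE4A1 with fluorescent substrate; product separated by electrophoretic mobility shift, 1 h. Screened at 25 uM, then up to 50 uM in concentration-response; loss of signal fitted against DMSO.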

[2] = biological target: human Phosphodiesterase 5 (PDE5), PDE5A (gene 8654) (UniProt O76074); test: NVS_ENZ_hPDE5: NovaScreen (NVS) Enzymatic Assay for human Phosphodiesterase 5 (PDE5) (AID 2283194)
Outline: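 Recombinant human PDE5 with specific substrate, read 1 h after dosing by fluorescence with electrophoretic mobility-shift separation of substrate and product. Initial single-concentration duplicate screen at 25 uM, actives followed in concentration series; loss of activity versus DMSO.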

[3] = biological target: Tyrosine-protein phosphatase non-receptor type 14 (Homo sapiens) (UniProt Q15678); test: NVS_ENZ_hPTPN14: NovaScreen (NVS) Enzymatic Assay for human Protein Tyrosine Phosphatase Non-receptor Type 14 (PTPN14) (AID 2283206)
Chain of Tyrosine-protein phosphatase non-receptor type 14 (Homo sapiens) (Q15678 whole entry, looked up): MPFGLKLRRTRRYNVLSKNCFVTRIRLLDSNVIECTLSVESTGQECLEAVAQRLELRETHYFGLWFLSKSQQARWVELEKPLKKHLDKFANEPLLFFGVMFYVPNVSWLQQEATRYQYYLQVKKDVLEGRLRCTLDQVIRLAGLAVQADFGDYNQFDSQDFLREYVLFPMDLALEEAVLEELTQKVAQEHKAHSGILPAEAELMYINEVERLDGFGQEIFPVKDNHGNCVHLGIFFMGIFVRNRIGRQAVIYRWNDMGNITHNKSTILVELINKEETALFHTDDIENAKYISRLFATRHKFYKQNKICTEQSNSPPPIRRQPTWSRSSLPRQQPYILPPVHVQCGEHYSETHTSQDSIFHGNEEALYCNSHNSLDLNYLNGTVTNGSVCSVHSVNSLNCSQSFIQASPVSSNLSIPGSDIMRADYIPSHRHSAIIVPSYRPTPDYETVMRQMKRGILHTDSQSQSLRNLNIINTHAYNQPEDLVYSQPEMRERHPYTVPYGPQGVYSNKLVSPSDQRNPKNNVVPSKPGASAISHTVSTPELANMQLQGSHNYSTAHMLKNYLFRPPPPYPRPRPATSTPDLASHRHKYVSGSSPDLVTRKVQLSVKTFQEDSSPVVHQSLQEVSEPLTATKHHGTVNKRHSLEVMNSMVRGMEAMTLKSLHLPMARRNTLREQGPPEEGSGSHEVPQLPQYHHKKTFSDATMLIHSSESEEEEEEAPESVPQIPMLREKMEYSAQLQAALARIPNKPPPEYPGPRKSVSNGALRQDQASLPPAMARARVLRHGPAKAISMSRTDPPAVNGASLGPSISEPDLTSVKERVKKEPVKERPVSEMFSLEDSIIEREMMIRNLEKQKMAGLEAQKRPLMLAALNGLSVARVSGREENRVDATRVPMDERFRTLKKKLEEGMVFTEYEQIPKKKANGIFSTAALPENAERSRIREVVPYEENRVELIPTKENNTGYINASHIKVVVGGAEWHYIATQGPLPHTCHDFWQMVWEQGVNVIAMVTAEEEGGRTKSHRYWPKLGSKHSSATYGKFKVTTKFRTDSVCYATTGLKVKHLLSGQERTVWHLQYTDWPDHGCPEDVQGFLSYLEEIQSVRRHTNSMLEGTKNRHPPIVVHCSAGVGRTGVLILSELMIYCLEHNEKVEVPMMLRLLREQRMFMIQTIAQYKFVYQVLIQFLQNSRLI
Outline: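 Cell-free recombinant human PTPN14 with fluorescent substrate, read 0.5 h after dosing by fluorescence and electrophoretic mobility shift separating substrate from product. Primary screen at 25 uM in duplicate; hits run to 50 uM maximum; loss of signal versus DMSO.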

[4] = biological target: human SRC Proto-Oncogene, Non-receptor Tyrosine Kinase (SRC), SRC (gene 6714) (UniProt P12931); test: NVS_ENZ_hSRC: NovaScreen (NVS) Enzymatic Assay for human SRC Proto-Oncogene, Non-receptor Tyrosine Kinase (SRC) (AID 2283223)
Chain of human SRC Proto-Oncogene, Non-receptor Tyrosine Kinase (SRC), SRC (gene 6714) (P12931 whole entry, looked up): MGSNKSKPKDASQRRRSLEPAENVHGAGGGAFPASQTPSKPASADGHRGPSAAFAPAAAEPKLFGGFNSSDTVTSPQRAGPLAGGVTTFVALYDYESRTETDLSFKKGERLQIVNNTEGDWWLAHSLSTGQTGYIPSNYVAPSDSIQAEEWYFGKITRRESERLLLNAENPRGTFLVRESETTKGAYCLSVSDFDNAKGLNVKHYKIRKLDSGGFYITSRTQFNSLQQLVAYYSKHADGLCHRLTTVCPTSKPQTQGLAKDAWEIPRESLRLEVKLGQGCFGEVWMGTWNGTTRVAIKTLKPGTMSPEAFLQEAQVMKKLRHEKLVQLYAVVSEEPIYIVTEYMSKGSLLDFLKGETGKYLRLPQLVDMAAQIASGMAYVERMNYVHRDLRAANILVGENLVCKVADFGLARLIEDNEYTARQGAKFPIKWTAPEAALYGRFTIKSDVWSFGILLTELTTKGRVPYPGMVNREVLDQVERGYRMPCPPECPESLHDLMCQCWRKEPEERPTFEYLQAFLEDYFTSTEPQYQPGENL
Outline: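 Cell-free kinase activity assay with fluorescent substrate, product separated by electrophoretic mobility shift, read 1 h after dosing. Duplicate single point at 25 uM, then concentration-response up to 50 uM; loss of signal versus DMSO.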

[5] = system: bovine Histamine 1 Receptor (H1), gene 281231; test: NVS_GPCR_bH1: NovaScreen (NVS) G Protein-Coupled Receptor Assay for bovine Histamine 1 Receptor (H1) (AID 2283246)
Outline: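 Radioligand displacement on bovine cerebellar membranes, 1 h after dosing, filter-based scintillation read-out; loss of signal vs DMSO. Duplicate single-concentration screen at 25 uM, then concentration-response up to 50 uM for hits.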

[6] = biological target: rat Glutamate Metabotropic Receptor 5 (MGluR5), Grm5 (gene 24418) (UniProt P31424); test: NVS_GPCR_rmMGluR5: NovaScreen (NVS) G Protein-Coupled Receptor Assay for rat Glutamate Metabotropic Receptor 5 (MGluR5) (AID 2283307)
Outline: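 Rat whole-brain membrane preparation; filter-based radioligand binding read by scintillation counting, 1.5 h after dosing. Single-point screen at 25 uM in duplicate; hits over threshold (e.g. 30% inhibition) retested in concentration-response up to 50 uM; loss of signal vs DMSO.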

[7] = biological target: rat Oxytocin Receptor (OXT), Oxtr (gene 25342) (UniProt P70536); test: NVS_GPCR_rOXT: NovaScreen (NVS) G Protein-Coupled Receptor Assay for rat Oxytocin Receptor (OXT) (AID 2283330)
Chain of rat Oxytocin Receptor (OXT), Oxtr (gene 25342) (P70536 whole entry, looked up): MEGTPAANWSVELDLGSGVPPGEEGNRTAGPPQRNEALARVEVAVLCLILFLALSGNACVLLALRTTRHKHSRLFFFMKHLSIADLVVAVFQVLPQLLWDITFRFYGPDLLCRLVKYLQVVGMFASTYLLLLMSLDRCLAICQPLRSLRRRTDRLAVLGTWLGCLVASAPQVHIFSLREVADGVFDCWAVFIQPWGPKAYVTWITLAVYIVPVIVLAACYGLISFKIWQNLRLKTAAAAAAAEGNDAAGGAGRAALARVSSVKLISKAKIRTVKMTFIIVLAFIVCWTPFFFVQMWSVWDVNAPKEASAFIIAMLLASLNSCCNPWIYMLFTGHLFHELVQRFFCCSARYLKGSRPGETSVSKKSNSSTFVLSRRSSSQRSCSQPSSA
Outline: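 Radioligand displacement on rat uterine membranes, 1 h incubation, filter-based scintillation counting. Chemicals were screened in duplicate at 25 uM, and those passing threshold were retested in concentration-response up to 50 uM. Loss of binding was fitted versus DMSO.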

[8] = biological target: Bile acid receptor (Homo sapiens) (UniProt Q96RI1); test: OT_FXR_FXRSRC1_0480: Odyssey Thera (OT) 8-hour HEK293T Protein-Complementation Assay for Farnesoid X receptor/SRC-1 Co-activator (AID 2283383)
Chain of Bile acid receptor (Homo sapiens) (Q96RI1 whole entry, looked up, the tested form may be a part): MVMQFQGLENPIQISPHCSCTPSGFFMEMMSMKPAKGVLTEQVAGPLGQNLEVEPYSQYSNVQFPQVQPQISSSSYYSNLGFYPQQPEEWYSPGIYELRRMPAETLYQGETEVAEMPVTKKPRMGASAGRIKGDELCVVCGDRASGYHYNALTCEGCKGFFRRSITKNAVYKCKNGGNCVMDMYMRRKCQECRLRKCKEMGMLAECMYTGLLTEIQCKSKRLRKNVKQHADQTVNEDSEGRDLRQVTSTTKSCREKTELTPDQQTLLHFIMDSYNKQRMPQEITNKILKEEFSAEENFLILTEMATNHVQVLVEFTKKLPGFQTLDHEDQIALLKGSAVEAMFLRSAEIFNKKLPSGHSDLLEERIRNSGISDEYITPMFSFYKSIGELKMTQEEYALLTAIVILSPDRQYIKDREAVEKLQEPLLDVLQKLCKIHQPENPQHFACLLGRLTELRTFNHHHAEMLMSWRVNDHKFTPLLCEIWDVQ
Outline: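 HEK293T protein-fragment complementation assay: FXR and SRC-1 coactivator are fused to reporter fragments, and their interaction restores a fluorescent reporter. Readout was taken 8 h after dosing, with gain of signal fit relative to DMSO.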

[9] = read-out: Cyclin D2 (CCND2), CCND2 (gene 894); test: LTEA_HepaRG_CCND2: Life Technologies and Expression Analysis (LTEA) Assay for Cyclin D2 (CCND2) using HepaRG (AID 2283449; active = hit-call score of the fitted dose curve at least 0.9, where 1 is the maximum; inactive = score below 0.9;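 also: CCND2 transcript measured by TaqMan qRT-PCR and normalised to three housekeeping genes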); conditions: mRNA level, 48 h; actives raise or lower the signal
Outline: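 Differentiated human HepaRG cells were exposed for 48 h in serum-free induction medium to eight half-log concentrations topping at 100 uM (0.5% DMSO vehicle). CCND2 mRNA was quantified by TaqMan qRT-PCR, normalised to ACTB, GAPDH and POLR2A, and fitted bidirectionally against DMSO.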

[10] = Tanguay_ZF_120hpf_CIRC_legacy: (Legacy) Oregon State University Tanguay Lab 120 Hour Post-fertilization zebrafish Assay for Circulatory Malformation (AID 2283651)
Outline: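 Dechorionated wild-type 5D zebrafish embryos, one per well, statically exposed from 6 to 120 hpf at 28C with 0.64% DMSO; circulatory malformation scored present/absent by brightfield microscopy at 120 hpf, dead embryos excluded.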

[11] = biological target: human Phosphatase and Tensin Homolog (PTEN), PTEN (gene 5728) (UniProt P60484); test: NVS_ENZ_hPTEN: NovaScreen (NVS) Enzymatic Assay for human Phosphatase and Tensin Homolog (PTEN) (AID 2283203)
Outline: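 Cell-free recombinant human PTEN with fluorescent substrate; product separated by electrophoretic mobility shift and read by fluorescence 1 h after dosing. Primary screen in duplicate at 25 uM, actives followed in concentration series versus DMSO.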

[12] = biological target: human AKT serine/threonine Kinase 1 (AKT1), AKT1 (gene 207) (UniProt P31749); test: NVS_ENZ_hAKT1: NovaScreen (NVS) Enzymatic Assay for human AKT serine/threonine Kinase 1 (AKT1) (AID 2283138)
Chain of human AKT serine/threonine Kinase 1 (AKT1), AKT1 (gene 207) (P31749 whole entry, looked up): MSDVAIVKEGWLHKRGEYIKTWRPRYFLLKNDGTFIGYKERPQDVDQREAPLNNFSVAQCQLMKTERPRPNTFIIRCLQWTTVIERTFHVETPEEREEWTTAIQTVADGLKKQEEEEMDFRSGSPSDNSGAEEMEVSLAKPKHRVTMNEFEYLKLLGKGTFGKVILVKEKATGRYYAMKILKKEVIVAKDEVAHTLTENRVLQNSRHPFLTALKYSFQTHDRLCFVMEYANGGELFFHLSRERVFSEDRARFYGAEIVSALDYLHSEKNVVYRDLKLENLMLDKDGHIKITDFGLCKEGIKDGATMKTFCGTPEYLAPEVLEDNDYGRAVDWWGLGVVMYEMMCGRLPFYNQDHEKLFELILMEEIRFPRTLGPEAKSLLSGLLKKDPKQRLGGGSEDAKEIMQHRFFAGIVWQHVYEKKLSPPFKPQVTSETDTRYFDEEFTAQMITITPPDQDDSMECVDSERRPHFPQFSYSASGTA
Outline: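 Recombinant human AKT1 with a specific substrate, product separated by electrophoretic mobility shift, read after 1 h. Compounds at 25 uM in duplicate, then concentration-response up to 50 uM for hits; inhibition relative to DMSO.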

[13] = biological target: human Casein Kinase 1-delta (CK1D), CSNK1D (gene 1453) (UniProt P48730); test: NVS_ENZ_hCK1D: NovaScreen (NVS) Enzymatic Assay for human Casein Kinase 1-delta (CK1D) (AID 2283148)
Chain of human Casein Kinase 1-delta (CK1D), CSNK1D (gene 1453) (P48730 whole entry, looked up): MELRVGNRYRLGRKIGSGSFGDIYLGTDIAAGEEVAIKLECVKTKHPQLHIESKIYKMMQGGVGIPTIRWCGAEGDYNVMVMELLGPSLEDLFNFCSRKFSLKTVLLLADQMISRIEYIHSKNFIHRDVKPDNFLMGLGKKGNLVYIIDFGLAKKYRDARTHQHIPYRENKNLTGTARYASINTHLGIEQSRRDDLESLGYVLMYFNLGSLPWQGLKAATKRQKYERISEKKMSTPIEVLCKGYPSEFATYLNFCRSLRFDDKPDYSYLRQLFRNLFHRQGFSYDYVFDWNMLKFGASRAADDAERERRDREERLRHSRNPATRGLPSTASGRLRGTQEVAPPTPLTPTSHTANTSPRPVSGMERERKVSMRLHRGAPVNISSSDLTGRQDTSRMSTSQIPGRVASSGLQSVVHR
Outline: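 Recombinant human CK1-delta, cell-free; fluorescent substrate with electrophoretic mobility-shift separation of product, read 1 h after dosing. Single 25 uM duplicate screen, then concentration-response up to 50 uM; loss of signal vs DMSO.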

[14] = biological target: human Colony Stimulating Factor 1 Receptor (CSF1R), CSF1R (gene 1436) (UniProt P07333); test: NVS_ENZ_hCSF1R: NovaScreen (NVS) Enzymatic Assay for human Colony Stimulating Factor 1 Receptor (CSF1R) (AID 2283150)
Outline: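 Cell-free recombinant human CSF1R kinase with fluorescent substrate, product separated by electrophoretic mobility shift; read 1 h after dosing. Primary screen at 25 uM in duplicate, actives then in concentration-response up to 50 uM, relative to DMSO.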

[15] = biological target: human Fibroblast Growth Factor Receptor 1 (FGFR1), FGFR1 (gene 2260) (UniProt P11362); test: NVS_ENZ_hFGFR1: NovaScreen (NVS) Enzymatic Assay for human Fibroblast Growth Factor Receptor 1 (FGFR1) (AID 2283159)
Chain of human Fibroblast Growth Factor Receptor 1 (FGFR1), FGFR1 (gene 2260) (P11362 whole entry, looked up): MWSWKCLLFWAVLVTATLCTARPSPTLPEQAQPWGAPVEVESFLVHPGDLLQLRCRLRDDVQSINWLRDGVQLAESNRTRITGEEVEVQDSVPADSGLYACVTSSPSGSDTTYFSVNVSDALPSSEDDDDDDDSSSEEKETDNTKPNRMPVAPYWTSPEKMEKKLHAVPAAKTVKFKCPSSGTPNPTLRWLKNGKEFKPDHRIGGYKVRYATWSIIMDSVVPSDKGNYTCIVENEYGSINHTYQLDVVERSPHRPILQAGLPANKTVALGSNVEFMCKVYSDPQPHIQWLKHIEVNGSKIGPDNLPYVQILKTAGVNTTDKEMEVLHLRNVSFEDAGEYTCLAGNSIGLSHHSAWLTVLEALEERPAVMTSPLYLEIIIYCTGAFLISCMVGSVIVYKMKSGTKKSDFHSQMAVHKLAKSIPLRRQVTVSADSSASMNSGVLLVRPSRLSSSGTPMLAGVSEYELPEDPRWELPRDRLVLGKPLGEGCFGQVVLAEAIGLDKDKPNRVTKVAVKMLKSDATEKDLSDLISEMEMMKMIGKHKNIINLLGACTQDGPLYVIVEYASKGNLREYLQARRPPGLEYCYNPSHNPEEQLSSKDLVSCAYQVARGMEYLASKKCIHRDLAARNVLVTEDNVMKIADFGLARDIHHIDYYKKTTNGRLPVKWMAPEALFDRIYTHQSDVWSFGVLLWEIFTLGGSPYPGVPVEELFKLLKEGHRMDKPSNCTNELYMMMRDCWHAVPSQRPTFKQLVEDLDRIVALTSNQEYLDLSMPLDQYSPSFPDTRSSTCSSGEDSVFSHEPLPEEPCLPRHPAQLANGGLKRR
Outline: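 Cell-free recombinant kinase with fluorescent substrate, product separated by electrophoretic mobility shift; read 1 hour after dosing, loss of signal relative to DMSO. Initial screen in duplicate at 25 uM, actives followed in concentration series.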

[16] = biological target: human FYN Proto-Oncogene, Src family Tyrosine Kinase (Fyn), FYN (gene 2534) (UniProt P06241); test: NVS_ENZ_hFyn: NovaScreen (NVS) Enzymatic Assay for human FYN Proto-Oncogene, Src family Tyrosine Kinase (Fyn) (AID 2283161)
Outline: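 Recombinant enzyme with fluorescent substrate, product separated by electrophoretic mobility shift; read 1 h after dosing. Duplicate 25 uM single-point screen, actives retested in concentration series; loss of signal vs DMSO.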

[17] = biological target: Tyrosine-protein phosphatase non-receptor type 11 (Homo sapiens) (UniProt Q06124); test: NVS_ENZ_hPTPN11: NovaScreen (NVS) Enzymatic Assay for human Protein Tyrosine Phosphatase Non-receptor Type 11 (PTPN11) (AID 2283202)
Outline: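 Recombinant human PTPN11 activity on a fluorescent substrate, with substrate/product separated by electrophoretic mobility shift; read 0.5 h after dosing, loss of signal vs DMSO. Duplicate 25 uM screen, then concentration-response up to 50 uM.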

[18] = biological target: Tyrosine-protein phosphatase non-receptor type 13 (Homo sapiens) (UniProt Q12923); test: NVS_ENZ_hPTPN13: NovaScreen (NVS) Enzymatic Assay for human Protein Tyrosine Phosphatase Non-receptor Type 13 (PTPN13) (AID 2283205)
Outline: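 Cell-free assay of recombinant human PTPN13 with a fluorescent substrate, product separated by electrophoretic mobility shift and read 0.5 h after dosing. Primary screen at 25 uM in duplicate, then concentration-response up to 50 uM. Loss of signal fitted against DMSO.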

[19] = biological target: human Protein Tyrosine Phosphatase Non-receptor Type 2 (PTPN2), PTPN2 (gene 5771) (UniProt P17706); test: NVS_ENZ_hPTPN2: NovaScreen (NVS) Enzymatic Assay for human Protein Tyrosine Phosphatase Non-receptor Type 2 (PTPN2) (AID 2283207)
Chain of human Protein Tyrosine Phosphatase Non-receptor Type 2 (PTPN2), PTPN2 (gene 5771) (P17706 whole entry, looked up): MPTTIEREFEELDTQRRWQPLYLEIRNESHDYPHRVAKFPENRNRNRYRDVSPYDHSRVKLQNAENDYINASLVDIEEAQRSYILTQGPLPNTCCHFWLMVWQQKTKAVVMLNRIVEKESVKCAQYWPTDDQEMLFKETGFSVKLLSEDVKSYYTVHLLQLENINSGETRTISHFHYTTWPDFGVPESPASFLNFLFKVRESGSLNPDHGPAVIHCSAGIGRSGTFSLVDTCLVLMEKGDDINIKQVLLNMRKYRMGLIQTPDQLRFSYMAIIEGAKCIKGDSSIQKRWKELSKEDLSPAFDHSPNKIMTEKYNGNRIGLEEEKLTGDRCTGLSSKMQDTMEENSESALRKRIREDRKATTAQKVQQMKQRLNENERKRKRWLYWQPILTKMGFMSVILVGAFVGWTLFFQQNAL
Outline: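 Cell-free recombinant enzyme with fluorescent substrate, product separated by electrophoretic mobility shift; read 1 h after dosing. Primary screen single concentration (25 uM) in duplicate; actives followed in concentration series; loss of signal versus DMSO.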

[20] = biological target: human Vascular Endothelial Growth Factor Receptor 3 (VEGFR3), FLT4 (gene 2324) (UniProt P35916); test: NVS_ENZ_hVEGFR3: NovaScreen (NVS) Enzymatic Assay for human Vascular Endothelial Growth Factor Receptor 3 (VEGFR3) (AID 2283229)
Outline: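 Cell-free recombinant VEGFR3 kinase reaction with fluorescent substrate, read 1 h after dosing by electrophoretic mobility shift separation of substrate and product. Single-concentration duplicate screen at 25 uM, then concentration-response up to 50 uM; loss of activity versus DMSO.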

Measured: outcome

N#CCCCCC#N
inactive: [1] | [2] | [3] | [4] | [5] | [6] | [7] | [8] | [9] | [10]

Cl/C=C\CCl
inactive: [11]

O=[N+]([O-])c1ccc(Cl)cc1
inactive: [12] | [13] | [14] | [15] | [16] | [17] | [18] | [19] | [20]
